According to PubChem BioAssay (NCI):
About 79,000 compounds went through this panel and 15% of them were active in at least one assay; those are over-represented in the sample as a whole. Unmarked numbers belong to inactive results. Calls of active or inactive are those of the source. Rule as the data show it: active = growth inhibition above about 70%; inactive = the rest.

Columns and labels:
[1] = NCI Yeast Anticancer Drug Screen. Data for the rad50 strain (AID 155);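 also: 0% = growth of vehicle-only cultures of the same strain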; settings: S. cerevisiae rad50 strain growth inhibition; at 50.0 µM; active compounds read high
In short: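 DNA repair mutant yeast, compound exposure, growth read-out; inhibition is taken relative to vehicle.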

[2] = NCI Yeast Anticancer Drug Screen. Data for the mec2-1 strain (AID 157); settings: S. cerevisiae mec2-1 strain, at 50.0 µM, active compounds read high
In short: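 Compounds were applied to mec2-1 yeast cells. Their growth was then compared with that of vehicle-treated cultures to give growth inhibition.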

[3] = NCI Yeast Anticancer Drug Screen. Data for the sgs1 mgt1 strain (AID 161);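 also: 0% = growth of cultures given vehicle only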; settings: S. cerevisiae sgs1 mgt1 strain, at 50.0 µM, active compounds read high
In short: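 This yeast growth screen uses a strain with defined DNA-repair lesions; compound-treated growth is compared with vehicle-treated growth.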

[4] = NCI Yeast Anticancer Drug Screen. Data for the cln2 rad14 strain (AID 165);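 also: 0% = growth equal to vehicle treated cultures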; settings: S. cerevisiae cln2 rad14 strain, at 50.0 µM, active compounds read high
In short: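 Strain: cln2 rad14 yeast, altered in cell cycle control and DNA damage repair. Read-out: growth inhibition vs vehicle.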

[5] = NCI Yeast Anticancer Drug Screen. Data for the bub3 strain (AID 167); settings: S. cerevisiae bub3 mutant strain, at 50.0 µM, active compounds read high
In short: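 In this screen, a yeast mutant lacking normal mitotic checkpoint function is challenged with compound. Relative growth versus vehicle gives the inhibition value.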

[6] = NCI Yeast Anticancer Drug Screen. Data for the mlh1 rad18 strain (AID 175); settings: S. cerevisiae mlh1 rad18 strain growth inhibition; at 50.0 µM; active compounds read high
In short: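 A repair-deficient yeast strain is exposed to test compound, and growth is scored relative to vehicle-treated controls.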

| SMILES | growth inhibition [1] | growth inhibition [2] | growth inhibition [3] | growth inhibition [4] | growth inhibition [5] | growth inhibition [6] |
| --- | --- | --- | --- | --- | --- | --- |
| CCN1C(=NCCO)NS(=O)(=O)c2ccccc21 | -17.2% | 3.4% | -25.4% | -1.95% | -24.6% | 0.35% |
| CCCCOC(=O)/C=C/c1ccc(OC(C)C)cc1 | 3.95% | -9% | -9.4% | -48.1% | 19.9% | -10.4% |
| Cc1cc2[nH]c(=O)c(=O)[nH]c2cc1C | 0.35% | 4.05% | 7.15% | 17.7% | -0.95% | 2.55% |
| NC(=S)N/N=C\C(CC(O)C(O)CO)=N\NC(N)=S (configuration not stated) | 4.95% | 6.55% | 4.45% | 8.7% | 12.4% | 10.2% |
| COc1ccc(/C=C2/CCOC2=O)cc1 | 44.1% | 18.7% | 11.4% | -9.3% | -2.6% | 28.8% |
| OC(COc1cccc(C(F)(F)F)c1)CN1CCN(c2ccccc2)CC1 (configuration not stated) | 83.7% (active) | 83% (active) | 93.5% (active) | 86.7% (active) | 75.4% (active) | 87.3% (active) |
| Clc1ccc(C2SC=Cc3ccccc32)cc1 (configuration not stated) | 53.8% | 33.8% | 47.6% | 5.9% | 49.8% | 37.7% |
| CCC(O)C(C)CO (configuration not stated) | 11.8% | 5.05% | 19.3% | -72.8% | 7.8% | -46.9% |
| CC(=O)Nc1ccc(-c2cn3ccccc3n2)cc1 | 6.6% | -1.5% | 20.7% | 25.6% | 13.7% | 21.8% |
| O=c1oc2ccc(Br)cc2cc1-n1nnc2ccccc21 | -0.45% | -6.55% | 2.45% | 0.6% | 15.9% | 5.55% |
| CC(=O)N1c2ccccc2C2(C)CCCC(O)C12O (configuration not stated) | 8.05% | 6.05% | -3.9% | 1.9% | 6.5% | -23.9% |
| CCCCCCCCCCCCCCCCOC(=O)/C=C/c1ccccc1 | -8.35% | -2.35% | -7.45% | -8.55% | -12.3% | 9.1% |
| COc1cc(C(=O)OC2CC3CN(CCc4c[nH]c5ccccc45)CC3CC2OC)cc(OC)c1OC (configuration not stated) | 5.9% | 3.25% | 28.4% | 32.9% | 5.05% | 45.7% |
| COc1ccc(N2C(=O)C3c4[nH]c5ccccc5c4C4CCC(C(C)(C)C)CC4C3C2=O)cc1OC (configuration not stated) | 46.8% | 18.4% | 14.8% | -3.4% | 44.2% | 38.1% |
| CCC(CC)(SC(C)C(N)=O)C(C)=O (configuration not stated) | 0.35% | 7.4% | -16.3% | -11.3% | 5.75% | 0.6% |
| c1ccc(CN2CCC(N3CCCC3)CC2)cc1 | -22.7% | -26.1% | -22% | 10.7% | -23.3% | -29.9% |
| CN(C)C(=O)Nc1cccc2nsnc12 | 12.4% | -2.75% | 11% | -50.5% | -5.95% | 29.6% |
| c1ccc2c(c1)CCN2CCN1CCc2ccccc21 | 9.4% | -12.4% | 20.1% | -7.6% | 40.2% | 11.6% |
| COc1ccc(/C=C/C(=O)C(C)(CN(C)C)CN(C)C)cc1 | 0.95% | -13.8% | 4.95% | 6.85% | -11.2% | 11.8% |

| SMILES | growth inhibition [1] | growth inhibition [2] | growth inhibition [3] | growth inhibition [4] | growth inhibition [5] | growth inhibition [6] |
| --- | --- | --- | --- | --- | --- | --- |
| CC(COc1cc(Cl)c(Cl)cc1Cl)OC(=O)COc1ccc(Cl)cc1Cl (configuration not stated) | 8.75% | 8.85% | 7.7% | 28.5% | 2.9% | 7% |
| CC(O)CCC(O)CCCO (configuration not stated) | 7.8% | -10.7% | 8.4% | -17.1% | 4.65% | -11.7% |
| COC(=O)C1(Cc2ccccc2)Cc2ccccc2C1=O (configuration not stated) | -3.1% | 3% | 37.7% | 33.9% | 39.2% | -3% |
| CCC(C)(C)C(O)c1ccc2c(c1)OCO2 (configuration not stated) | -0.2% | -13.2% | 4.1% | -7.65% | 1.3% | -28.5% |
| CCCCN(C(C)=O)c1ccccc1 | -8.8% | 9.45% | 4.2% | -6.15% | -9.4% | 1.1% |
| CC1=C(CO)C(=O)O[C@@H]([C@@H](C)[C@H]2CC[C@H]3[C@@H]4C[C@@H](O)[C@@]5(O)CC=CC(=O)[C@]5(C)[C@H]4CC[C@]23C)C1 | -6.5% | -7.15% | -17.7% | -9.55% | -36.2% | -77.1% |
| COc1ccc(C(=O)C2CC(=O)NC2=O)cc1 (configuration not stated) | -11.6% | -5.95% | -1.8% | -38.5% | -0.7% | -0.4% |
| Cc1cc(C(=O)C(C(c2ccccc2)N2CCOCC2)N2CCOCC2)ccc1Cl (configuration not stated) | 4.6% | 7.15% | 12.8% | -1.35% | 10.8% | 26.9% |
| C#CC(N)=O | -9.6% | 11.4% | -0.6% | -20.6% | -6% | 4.4% |
| O=[N+]([O-])c1ccc(S(=O)(=O)SC(F)(F)F)cc1 | 14.7% | 3.85% | -1% | -47.1% | -3.25% | 11.3% |
| Cc1cccc(C)c1N=O | -6.25% | -15.2% | -7.45% | 22.8% | 1.15% | -16.1% |
| COC(=O)C1OC1C(=O)OC (configuration not stated) | -17.4% | -26.5% | 1.15% | -28.9% | 12.3% | 1.6% |
| CC(Oc1ccc([N+](=O)[O-])cc1)c1ccccc1 (configuration not stated) | -21.6% | -0.55% | -3.7% | -37.1% | -23.4% | 1.4% |
| COCCC(=O)SCc1ccccc1 | 9.55% | -45.3% | -9.2% | -35.6% | -16.5% | 1% |
| O=C(O)/C=C/c1ccc(Oc2ccccc2C(=O)O)o1 | -3.45% | -7.15% | 5.05% | 2.3% | -1.2% | -2.25% |
| COC(=N)/C(C#N)=N/C1OCC(O)C(O)C1O (configuration not stated) | 5.65% | -21.1% | 2.15% | -31.6% | 0.35% | 0.45% |
| c1ccc(SC(Sc2ccccc2)=C2CCC2)cc1 | 9.7% | -8.1% | 10.4% | 14.8% | 18% | -6.35% |
| CCC1CC(=O)NC(=O)NC1=O (configuration not stated) | -4.6% | 30.8% | -3.75% | 12.1% | 7.2% | 6.9% |
